PubChem BioAssay (Tox21)
Inconclusive results are not listed. Entries that show only a call come without a potency. Calls of active or inactive are those of the source. The call rests on the fitted dose curve; in most records, active means well fitted activation curve with a large enough effect in the repeat runs; inconclusive means weak or mixed curves; inactive means flat fitted curve, though single readings scatter.
Potency means the concentration at half of the fitted maximal effect.

Assay: A CellTox Green Cytotoxicity Assay to monitor cytotoxicity in HEK293 cells - 16 hour (AID 1224888); further: nearly all actives have a fitted effect of over 35% in size
Settings: CellTox Green fluorescence; series mostly up to 76.8 µM
Text: National Center for Advancing Translational Sciences [NCATS]
NIH Chemical Genomics Center [NCGC]
U.S. Environmental Protection Agency [EPA]
National Institutes of Environmental Health Sciences [NIEHS]
National Toxicology Program [NTP]
Cell-based models are critical for drug discovery. Determining the natural cytotoxic effects resulting from test compounds is an essential research activity. A CellTox Green Cytotoxicity Assay to monitor cytotoxicity in real time of continues cell culture during 40 hours of the compound treatment was used to screen Tox21 10K library compounds in Hek293 cells. CellTox Green Cytotoxicity Assay is a nonlytic, homogeneous, biofluorescent method to measure cytotoxicity in cell culture after experimental manipulation. The assay system uses a proprietary asymmetric cyanine dye that is excluded from viable cells but preferentially stains the dead cell's DNA. […] Viable cells produce no appreciable increases in fluorescence. Therefore, the fluorescence signal produced by the binding interaction with dead cell DNA is proportional to cytotoxicity.
The mixture of Hek293 cell suspension and reagents were dispensed at 600cells/6 ul/well in 1536-well tissue culture treated black solid bottom plates using a Multidrop dispenser. After the assay plates were incubated at a 37 C/5% CO2 incubator for 5 hours, 23 nL of compounds dissolved in DMSO, positive and negative controls was transferred to the assay plate by a pintool work station. The plates were incubated at 37 C for 40 hours. The fluorescence intensity were measured at 0h, 8h, 16h, 24h, 32h and 40h time points using ViewLux plate reader during compound treatment.
For `CCCCC(CC)COC(=O)c1ccc(C(=O)OCC(CC)CCCC)c(C(=O)OCC(CC)CCCC)c1` (stereo not given), the Potency was “inactive”. For `CCCCCCOC(=O)c1ccccc1C(=O)OCCCCCC`, the Potency was “inactive”. For `C=C(C)[C@H]1Cc2c(ccc3c2O[C@@H]2COc4cc(OC)c(OC)cc4[C@@H]2C3=O)O1`, the Potency was “inactive”. In the case of `CCC(C)c1cc([N+](=O)[O-])cc([N+](=O)[O-])c1O` (stereo not given), the Potency is reported as “inactive”. In the case of `Oc1cc(Cl)ccc1Cl`, the Potency is reported as “inactive”. With `CC(C)(C)c1ccccc1O` the Potency was “inactive”. In the case of `Cc1cc(C)cc(C)c1`, the Potency is reported as “inactive”. For `Nc1cccnc1`, the Potency was “inactive”. In the case of `Brc1ccc(Oc2cc(Br)c(Br)cc2Br)c(Br)c1`, the Potency is reported as “inactive”. For `CCOCN(C(=O)CCl)c1c(C)cccc1CC`, the Potency was “inactive”. In the case of `CC(C)C(=O)OCC(C)(C)C(OC(=O)C(C)C)C(C)C` (stereo not given), the Potency is reported as “inactive”. For `Nc1ccncc1`, the Potency was “inactive”. In the case of `O=[N+]([O-])c1ccc(O)c([N+](=O)[O-])c1`, the Potency is reported as “inactive”. In the case of `Cc1ccccc1[N+](=O)[O-]`, the Potency is reported as “inactive”. With `CCOC(=S)S` the Potency was “inactive”. In the case of `c1ccc(NNc2ccccc2)cc1`, the Potency is reported as “inactive”. For `CC(C)(OOC(C)(C)c1ccccc1)c1ccccc1`, the Potency was 43.6 µM (active). For `CCN(CC)C(=O)SCc1ccc(Cl)cc1`, the Potency was “inactive”. For `CC(C)(c1cc(Cl)c(O)c(Cl)c1)c1cc(Cl)c(O)c(Cl)c1`, the Potency was “inactive”. With `Nc1ccc(-c2ccccc2)cc1` the Potency was “inactive”. In the case of `c1cc(OCC2CO2)ccc1Cc1ccc(OCC2CO2)cc1` (stereo not given), the Potency is reported as “inactive”. With `S=C1NCCN1` the Potency was “inactive”. With `CCN(N=O)C(N)=O` the Potency was “inactive”. With `Cc1cc(Cl)ccc1OCCCC(=O)O` the Potency was “inactive”. With `O=C(CCl)c1ccccc1` the Potency was “inactive”. With `C=CCc1ccc2c(c1)OCO2` the Potency was “inactive”. With `COc1ccc(C=O)cc1` the Potency was “inactive”. With `CC(C)N(C(=O)SCC(Cl)=C(Cl)Cl)C(C)C` the Potency was “inactive”. For `CNC(=O)Oc1cccc2c1OC(C)(C)O2`, the Potency was “inactive”. In the case of `CCC(C)(c1ccc(O)cc1)c1ccc(O)cc1`, the Potency is reported as “inactive”. With `COP(=S)(OC)Oc1ccc([N+](=O)[O-])cc1` the Potency was “inactive”. For `N#CCCCl`, the Potency was “inactive”. For `O=S(=O)(Oc1ccc(Cl)cc1)c1ccc(Cl)cc1`, the Potency was “inactive”. For `CCOC(=O)C(C)OC(=O)c1cc(Oc2ccc(C(F)(F)F)cc2Cl)ccc1[N+](=O)[O-]` (stereo not given), the Potency was “inactive”. In the case of `Cc1cccc(N)c1N`, the Potency is reported as “inactive”. In the case of `C[C@]12CCC(=O)C(O)=C1CC[C@@H]1[C@@H]2CC[C@]2(C)C(=O)CC[C@@H]12`, the Potency is reported as “inactive”. With `CC(C)NC(C)C` the Potency was “inactive”. For `CCN(CC)C(=O)/C(Cl)=C(\C)OP(=O)(OC)OC`, the Potency was “inactive”. In the case of `Cc1ccc(N)c(N)c1`, the Potency is reported as “inactive”. With `NNC(N)=S` the Potency was “inactive”.
